Screens from PubChem.
Rows were chosen to be rich in hits. Some 2.3% of all compounds tested hit in one or more screens of this group.
CHO-K1 Ca antag: counter-screen for M1 antagonists: effect in parental CHO-K1 cells; inhibition, % at 3 µM; ATP-induced calcium, Fluo-8 fluorescence; 360,000 tested, 0.6% active; AID 602250;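 active = inhibition above a per-plate cutoff, the plate's mean sample inhibition plus 3 SD, cut at about 24% in these data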;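 note: 0% = DMSO plus EC80 ATP and 100% = DMSO alone without ATP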
M1 ag parental: counter-screen for M1 agonists: effect in parental CHO-K1 cells | Fluo-8 calcium fluorescence; scaled to maximal ATP response, vehicle zero | activation, % at 3 µM | 360,000 tested, 0.48% active; in the data active = activation above about 15%;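 note: untransfected CHO-K1 host cells lacking M1 receptor as counterscreen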
CHO-K1 Ca PAM: M1 PAM counterscreen hit in parental CHO-K1 cells; ATP EC20, Fluo-8 calcium fluorescence; 0% at ATP EC20, 100% at ATP max; activation, % at 3 µM; 360,000 tested, 0.02% active; AID 602247;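 active = activation above the run cutoff, the mean activation of all test compounds plus 3 SD, cut at about 40% in these data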;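 note: peak over basal fluorescence ratio in a 140 s read after ATP addition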
M1 PAM: positive allosteric modulators of human M1 muscarinic receptor; 360,000 tested, 0.088% active; CHO-K1 hM1, Fluo-8 calcium fluorescence, ACh EC20; 0% = ACh EC20, 100% = maximal ACh; activation, % at 3 µM; P11229; in the data active = activation above about 19%, passing the limit was not always enough
Target sequence (P11229 whole entry, looked up): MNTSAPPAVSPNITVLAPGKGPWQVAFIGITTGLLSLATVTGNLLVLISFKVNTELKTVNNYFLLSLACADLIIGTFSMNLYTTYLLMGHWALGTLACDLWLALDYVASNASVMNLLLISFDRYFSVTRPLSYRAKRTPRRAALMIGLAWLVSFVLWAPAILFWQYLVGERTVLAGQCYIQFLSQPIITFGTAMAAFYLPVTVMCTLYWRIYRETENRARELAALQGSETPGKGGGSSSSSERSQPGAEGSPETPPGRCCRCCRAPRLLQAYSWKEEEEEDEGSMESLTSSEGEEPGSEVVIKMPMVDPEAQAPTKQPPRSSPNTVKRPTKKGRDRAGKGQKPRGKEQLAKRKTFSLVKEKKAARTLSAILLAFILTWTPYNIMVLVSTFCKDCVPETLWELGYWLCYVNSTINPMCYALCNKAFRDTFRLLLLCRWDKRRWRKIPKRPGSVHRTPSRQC
M1 ag: agonists of human M1 muscarinic receptor. activation, % at 3 µM. AID 588814. P11229. CHO-K1 hM1, Fluo-8 calcium fluorescence, agonist mode; 0% DMSO, 100% acetylcholine EC100. 360,000 tested, 0.33% active;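 active = activation above the run's mean compound activation plus 3 SD, cut at about 16% in these data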;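 note: peak over basal fluorescence ratio within a 140 s kinetic read after compound addition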
CHRM1 antagonist: antagonists of human M1 muscarinic receptor; CHO-K1 hM1, Fluo-8 calcium fluorescence, ACh EC80 antagonist; inhibition, % at 3 µM; AID 588852; P11229; 360,000 tested, 1.3% active;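 active = percent inhibition above its own plate's cutoff, namely the mean of that plate's compound wells plus 3 SD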;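 note: peak over basal fluorescence ratio during 140 s after agonist addition; 0% = ACh EC80 plus DMSO and 100% = DMSO alone without agonist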
Active calls of the source: *; · = not tested or not shown; ! = not confirmed by another sample.

SMILES | CHO-K1 Ca antag | M1 ag parental | CHO-K1 Ca PAM | M1 PAM | M1 ag | CHRM1 antagonist
COC(=O)Cn1nc(-c2ccc(C)c(S(=O)(=O)N(C)C)c2)c2ccccc2c1=O | 1 | 0 | 8 | 7 | -2 | -10
COc1ccc(OC)c(S(=O)(=O)N2CCC(C(=O)Nc3ccc(C)c(C)c3)CC2)c1 | -5 | 9 | -8 | -12 | 5 | 36*
O=S1(=O)[C@H]2C[C@@H]3CC[C@]2(CN1Cc1cccc(F)c1)O3 | -13 | 0 | 6 | 0 | -6 | 0
CCOC(=O)N1CCC(NC(=O)c2cccs2)CC1 | -11 | 1 | 18 | 1 | -3 | -14
O=C(NCc1ccc(Cl)cc1)c1n[nH]c([N+](=O)[O-])c1Cl | 5 | 7 | 5 | -1 | 2 | 1
O=C(NCc1cccnc1)C(=O)NCC1OCCN1S(=O)(=O)c1ccccc1 (stereo unspecified) | -2 | 0 | 9 | -9 | -6 | 11
CCCCn1c(N)c(N(CC(C)C)C(=O)Cc2ccc(S(=O)(=O)N3CCOCC3)s2)c(=O)[nH]c1=O | -10 | 5 | 12 | -4 | 17* | 11
Cc1ccc(CCNC(=O)c2ccc(CS(=O)(=O)Cc3ccc(F)cc3)o2)cc1 | -14 | 2 | 3 | 10 | 1 | -6
CCOc1cccc(CN2CCC(Oc3ccc(C(=O)N4CCCC4)cc3)CC2)c1 | -11 | 1 | 3 | -23 | -5 | 49*
CC(C)N(CCc1ccncc1)C(=S)Nc1ccc(F)c(Cl)c1 | 3 | 9 | 5 | -10 | 2 | 20
O=C(COC(=O)C1(c2ccccc2F)CCCC1)N1CCNC1=O | 2 | 2 | 15 | 0 | -7 | -2
CC1(C(=O)NCC2CC2)CCN1C(=O)C1(c2ccccc2)CC1 (stereo unspecified) | 0 | 0 | 9 | 7 | -4 | -14
CCCn1cc(CN2CCCC(C(=O)c3ccc4c(c3)OCO4)C2)c(C)n1 (stereo unspecified) | -9 | 4 | 8 | -24 | -5 | 65*
Cc1ccccc1/C=C/C(=O)NCC(=O)N1CCC(N(C)C2CCCCC2C)CC1 (stereo unspecified) | 6 | 0 | -13 | -24 | -10 | 27*
CCCCCCCCN1C(=O)[C@H](CC(=O)N2CCCCC2)C[C@@]2(C(=O)OC)CCCCC=C12 | -15 | 1 | 19 | · | · | ·
Cc1cc(C)cc(NC(=O)Nc2ccc3c(c2)N(C)C(=O)CS3)c1 | 21 | 13 | -2 | -29 | -2 | 44*
Cc1ccc(Oc2ccc(NC(=O)c3ccco3)cc2)cc1 | 27* | 0 | -6 | 10 | 0 | 3
Cc1c(C(=O)N2CCN(c3ccccc3)CC2)oc2c1C(=O)CC(C)(C)C2 | 12 | 7 | -24 | -15 | 0 | 30*
COC(=O)CN1CCN(C(c2ccccc2)c2ccccc2)CC1 | 1 | 0 | 5 | -11 | -1 | 14
Cc1c(Cl)cccc1NC(=S)N(CCCN1CCOCC1)Cc1cccs1 | -9 | 1 | 3 | -24 | -9 | 82*
N#CC1=C(N)OC2=C(CCc3ccccc32)C1c1ccccc1Cl (stereo unspecified) | -10 | 0 | 13 | -22 | -9 | 44*
CN(C(=O)Nc1ccccc1)C1CCCc2ccccc21 (stereo unspecified) | -18 | 16* | -18 | 2 | 0 | -8
Cc1ccc(C(=O)OCC(=O)N2CCCC2)cc1 | -7 | 0 | -13 | -7 | 0 | 21*
COc1ccc(F)cc1S(=O)(=O)NC1CC(C)(C)NC(C)(C)C1 | 28* | 0 | -8 | -5 | -4 | 15
COc1ccc(-c2nnc(SCC(=O)NCC3CCCO3)o2)cc1 (stereo unspecified) | -2 | 0 | -2 | 5 | -3 | -4
SMILES | CHO-K1 Ca antag | M1 ag parental | CHO-K1 Ca PAM | M1 PAM | M1 ag | CHRM1 antagonist
N#C/C(=N\Nc1ccc(Cl)cc1)C(N)=S | 25* | 11 | -22 | -3 | 7 | 13
COc1ccc(-n2cc(CN(C)C(C)c3ccncn3)c(-c3cccc(F)c3)n2)cc1 (stereo unspecified) | -15 | 2 | 5 | 10 | -6 | -15
COc1ccc(NC(=O)COC(=O)Cc2c(F)cccc2Cl)cc1OC | 2 | 8 | 12 | -5 | -1 | 7
Cc1nn(C)c(C(=O)N/N=C/c2ccncc2)c1Cl | 0 | 0 | 8 | 8 | -3 | -14
Cc1csc(NC(=O)Cc2ccc(Cl)cc2)n1 | -9 | 1 | 6 | 7 | -1 | -6
CCOc1cc(N2CCOCC2)c(OCC)cc1NC(=O)COC(=O)c1cc(C)oc1C | 25* | 0 | -6 | 2 | -2 | -5
CCOc1ccc(/C=C/C(O)=C2/C(=O)NC3(C)CC2c2ccccc2O3)cc1OC (stereo unspecified) | -2 | 8 | -9 | -15 | 0 | 44*
Cc1ccccc1CCN1CCCC(CN(C)C(=O)C(=O)c2ccco2)C1 (stereo unspecified) | -1 | 0 | -11 | -13 | -7 | 29
CCc1nc2ccc(C(=O)Nc3ccc(NC(C)=O)cc3)cn2c1N(CCC(C)C)CCN(C)C | -1 | 2 | 9 | 3 | 0 | -7
CCCN1C(=O)c2cccc3c(N4CCCCC4)ccc(c23)C1=O | 4 | 4 | 12 | 0 | -1 | -2
COc1cc(C(=O)NN2C(=O)NC3(CCC(C)CC3)C2=O)ccc1OC(F)F (stereo unspecified) | 22 | 5 | -12 | 3 | -3 | 5
COCCN1CCC(CNCc2cn(-c3cc(C)ccc3C)nc2-c2ccccc2)C1 (stereo unspecified) | 26* | 0 | -2 | 3 | -12 | -6
O=C(c1ccc(Cl)c([N+](=O)[O-])c1)N1CCN(Cc2ccc3c(c2)OCO3)CC1 | 5 | 16* | 1 | -4 | -12 | -4
CCNc1nc(NC(C)C)nc(NC(C)(C)C)n1 | -11 | 1 | 10 | -20 | -6 | 33*
N#CCCN(Cc1ccccc1)C(C(=O)NC1CCCCC1)c1cc2ccccc2o1 (stereo unspecified) | -11 | 6 | 21 | -10 | -1 | -3
CCOC(=O)Nc1ccc2c(c1)N(C(=O)N1CCN(C)CC1)c1ccccc1CC2 | -17 | 0 | 12 | -16 | 1 | 49*
CN1CCCN(C(c2ccccc2)c2ccc(Cl)cc2)CC1 (stereo unspecified) | 15 | 3 | -8 | -27 | -7 | 100*
CC(=O)c1ccc(N(C(=O)CS(=O)CC(=O)Nc2ccc(F)cc2)C(C(=O)NC2CCCCC2)c2cccs2)cc1 (stereo unspecified) | 25* | -1 | -11 | -1 | -5 | -2
COc1ccc(C(=O)Nc2cccc(C)c2)cc1S(=O)(=O)N1CCOCC1 | -17 | 2 | 8 | 4 | -5 | -3
